For eleven molecules, AC50 and outcome results are on record in PubChem BioAssay (EPA / NIEHS).

Values joined by “and” are separate entries in the source; they are usually repeats but may differ in a detail not shown here. Equal values may be shown once. Active and inactive are the calls of the source. Rule for the calls: active = hit-call score of the fitted dose curve at least 0.9, where 1 is the maximum; inconclusive = response in the unintended direction; inactive = score below 0.9.

The subject of this experiment is rat CYP2B1, gene 24300. The experiment can be described thus: NVS_ADME_rCYP2B1: NovaScreen (NVS) CYP450-related Enzyme Activity (ADME) Assay for rat CYP2B1 (AID 2283117). As to the method:
NVS_ADME_rCYP2B1 is a biochemical, single-readout assay that uses extracted gene-proteins in a cell-free assay. Measurements were taken 0.75 hour after chemical dosing in a 96-well plate.NVS_ADME_rCYP2B1 is one of one assay component(s) measured or calculated from the NVS_ADME_rCYP2B1 assay. It is designed to make measurements of enzyme activity, a form of enzyme reporter, as detected with fluorescence intensity signals by Fluorescence technology.Data from the assay component NVS_ADME_rCYP2B1 was analyzed into 1 assay endpoint. This assay endpoint, NVS_ADME_rCYP2B1, was analyzed in the positive analysis fitting direction relative to Acetonitrile as the negative control and baseline of activity. Using a type of enzyme reporter, loss-of-signal activity can be used to understand changes in the enzymatic activity as they relate to the gene Cyp2b1. Furthermore, this assay endpoint can be referred to as a primary readout, because this assay has produced multiple assay endpoints where this one serves a enzymatic activity function. To generalize the intended target to other relatable targets, this assay endpoint is annotated to the cyp intended target family, where the subfamily is xenobiotic metabolism.
Binding assays used specific radioligands (tritiated, iodinated) with non-radioactive competitive displacement ligands in agonist or antagonist protocols (as indicated) and various reference compounds and inhibitors to titrate specific binding to receptors and transporters. Most enzyme assays (CYPs, kinases, phosphatases, proteases, HDACs) used recombinant protein and specific substrates (fluorescence mostly, some colorimetric and radioactive) and inhibitors, followed by a biochemical separation of substrate and product. All assays for the biochemical HTS were initially run in duplicate at a single concentration (10 uM for CYP450 assays and 25 uM for all others). Assay-chemical combinations meeting a pre-defined threshold (e.g., 30% inhibition and other criteria defined below) were then run in singleton concentration-response format with maximum concentration of 20 uM for CYPs and 50 uM for all others. Each assay was run with positive and negative controls, and concurrent controls on every plate. The follow-up (secondary) screen tested active chemical-pairs in concentration series, as well as a few additional assays not tested in the primary screen, some selected negative inactives, and several cases re-run in the concentration series for confirmatory purposes.
Usually AC50 stands for the concentration giving half of the maximal activity seen. As to `CCCCC(O)(Cn1cncn1)c1ccc(Cl)cc1Cl` (stereo unspecified), the AC50 is 0.0547 µM (active).

On to `CCCCC(C#N)(Cn1cncn1)c1ccc(Cl)cc1` (stereo unspecified), for which the AC50 was 1.64 µM (active).

`CC1(C)CCC(=Cc2ccc(Cl)cc2)C1(O)Cn1cncn1` (stereo unspecified): the AC50 was 1.84 µM (active).

`CCNC(=O)NC(=O)C(C#N)=NOC`: the call was inactive.

`CCNP(=S)(OC)O/C(C)=C/C(=O)OC(C)C` (stereo unspecified): the AC50 is 1.45 µM (active).

Regarding `COP(=S)(OC)SCn1nnc2ccccc2c1=O`, the AC50 is 3.35 µM (active).

`CCCN(CC)CC1COC2(CCC(C(C)(C)C)CC2)O1` (stereo unspecified): the outcome was inactive.

`COP(=S)(OC)Oc1ccc([N+](=O)[O-])c(C)c1`: the AC50 is 1.17 µM (active).

As for `CC(C)(C)C(=O)C(Oc1ccc(Cl)cc1)n1cncn1` (stereo unspecified), the AC50 is 549 nM (active) and 1.69 µM (active).

Consider `CC(C)C1(C)N=C(c2ncccc2C(=O)O)NC1=O` (stereo unspecified), for which the result was inactive.

For the molecule `N#Cc1c(Cl)cccc1Cl`, the molecule was classed as inactive.
